The values below come from PubChem BioAssay (NCI).

Common to all, as to test: NCI-60 one-dose screen, 48 h (100 = growth as untreated, 0 = no growth, -100 = all killed)
Holding throughout (details): 10 µM unless noted

Test [1] deals with NCI-H23 lung.
For test [2], the system named is NCI-H226 lung.
Test [3] concerns NCI-H322M lung.
The test system of test [4] is HOP-62 NSCLC.
The test system of test [5] is NCI-H460 lung.
In test [6] the test system is A549/ATCC NSCLC.
The test system of test [7] is 786-0 renal.
Test [8] relates to COLO 205 colon.
The test system of test [9] is DU-145 prostate.
Test [10] concerns K-562 leukemia.
In test [11] the test system is MALME-3M melanoma.
Test [12] has as its system MDA-MB-231 breast.
Test [13] deals with RXF 393 renal.
The test system of test [14] is SF-268 CNS.
Test [15] relates to SF-295 CNS.
The subject of test [16] is SF-539 CNS.
The subject of test [17] is UACC-257 melanoma.
Test [18] concerns M14 melanoma.

Compounds without any hit were thinned out: in the full panel of roughly 83,000, 20% have a hit.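 Testing used 96-well plates and a 48-hour single-concentration exposure. Example: -40 means 40% of the starting cells died.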 Values without a mark were called inactive. Active and inactive are the calls of the source. How the source made its calls: active means growth percent below 10; inactive means the rest.

In the case of `CCCCCCCCCC[N+](C)(C)N`, the growth in test [1] is 104%; in test [2] it was 92.3%; in test [3], 97.7%; in [4], 95.8%; in test [5], 111%; in test [6] it was 97.6%. The growth is 81.9% in test [7]; 100% in test [8]; 111% in [9]; 71.6% in test [10]; 95% in test [11]; 101% in test [12]. For the same molecule, the growth is 81.8% in [13]; 98.6% in test [14]; 98.4% in [15]; 89.1% in [16]; 94.7% in [17]; 105% in test [18].
For the molecule `Cc1ccc(NC(=O)CCl)cc1Cl`, the growth in [1] was 89.2%; in [2], 103%; in test [3], 97.1%; in test [4], 98.9%; in [5], 105%; in [6], 106%. In addition, the growth in [7] is 117%; in test [8], 122%; in test [9], 111%; in test [10], 87.3%; in test [11], 78.7%; in [12], 89.4%. Also, the growth in test [13] was 102%; in test [14] it was 103%; in test [15] it was 81.2%; in test [16], 108%; in [17] it was 90.5%; in test [18] it was 104%.
As to `COc1ccc(-c2nnc(SCC(=O)Nc3ccc(C(=O)/C=C/c4cc(OC)c(OC)c(OC)c4)cc3)n2-c2ccccc2)cc1OC`, the growth is -66.5% [100 µM] (active) in [1]; -15% [100 µM] (active) in [2]; 34.5% [100 µM] in [3]; -31.4% [100 µM] (active) in test [4]; 11% [100 µM] in [5]; -28.4% [100 µM] (active) in test [6]. Further, the growth in test [7] was -54.9% [100 µM] (active); in test [8] it was 30.3% [100 µM]; in [9], -29.4% [100 µM] (active); in [10], 31.4% [100 µM]; in [11] it was -33.4% [100 µM] (active); in test [12] it was -44.6% [100 µM] (active). The growth was -24.7% [100 µM] (active) in test [13]; -52.2% [100 µM] (active) in [14]; -86.2% [100 µM] (active) in test [15]; 1.43% [100 µM] (active) in test [16]; 22.1% [100 µM] in [17]; 1.87% [100 µM] (active) in test [18].
On to `COc1cccc(NC(=O)NCCNc2nccc(-c3c(-c4ccc(F)cc4)nc4sccn34)n2)c1`, for which the growth was 89.9% in test [1]; 85.9% in test [2]; 115% in test [3]; 99.4% in test [4]; 58.8% in test [5]; 54.4% in test [6]. The growth in test [7] was 63%; in test [8], 69.3%; in test [9], 76.9%; in [10], 71.4%; in test [11] it was 140%; in [12], 79.4%. The growth was 88.5% in test [13]; 84.2% in [14]; 103% in test [15]; 102% in test [16]; 119% in [17]; 92.6% in [18].
For `N#Cc1c2ncccc2c2nnc3cc(Cl)c(Cl)cc3n12`, the growth was 88.6% in [1]; 104% in test [2]; 100% in test [3]; 82.7% in test [4]; 100% in [5]; 107% in test [6]. In addition, the growth in [7] was 108%; in test [8] it was 113%; in test [9], 89.2%; in test [10] it was 91%; in test [11] it was 79.6%; in [12], 67%. For the same molecule, the growth was 116% in [13]; 90.6% in test [14]; 105% in test [15]; 97.1% in test [16]; 95.3% in test [17]; 100% in test [18].
Turning to `Cc1cc2cn3c4ccc(O)cc4[nH]c(=O)c3c2cc1C`, the growth is 25.3% in [1]; 54.3% in test [2]; -8.89% (active) in [3]; 11.7% in [4]; -81.9% (active) in test [5]; 3.2% (active) in test [6]. For the same molecule, the growth was 19.1% in test [7]; -63.3% (active) in test [8]; 3.48% (active) in test [9]; -36.8% (active) in test [10]; 16.4% in test [11]; -11.1% (active) in [12]. Besides, the growth in [13] is 38.1%; in [14], 15.4%; in test [15], 9.25% (active); in test [16] it was 12%; in test [17] it was 46.6%; in test [18], -19.4% (active).
As for `O=CN/N=C/c1ccc(Cl)c([N+](=O)[O-])c1`, the growth was 26.5% in test [1]; 35.4% in test [2]; 28.6% in [3]; 20.8% in test [4]; 8.54% (active) in [5]; 14.5% in test [6]. The growth in test [7] was 31.6%; in test [8] it was 26%; in test [9], 24.5%; in test [10] it was 15.4%; in [11], 30%; in test [12] it was 43.9%. Moreover, the growth is 40.1% in test [13]; 21.5% in [14]; 3.88% (active) in [15]; 22.2% in test [16]; 18.2% in [17]; 29% in test [18].
Turning to `O=c1c2c(c3ccccc3n1-c1ccccc1)NC(=S)NC2c1ccc(Cl)cc1` (configuration not stated), the growth was 26.7% in test [1]; 65% in test [2]; 45.1% in test [3]; 29.3% in [4]; 2.25% (active) in test [5]; 31.7% in [6]. Besides, the growth in test [7] was 18.6%; in [8], 67.2%; in test [9] it was 47.2%; in [10], 43.1%; in test [11], 39.2%; in [12] it was 50.5%. Besides, the growth in test [13] is 46.3%; in test [14], 43.5%; in test [15], 25.9%; in test [16], 21.2%; in [17], 44.1%; in test [18], 29.1%.
`CCCCCCC(C)N(CC(C)(C)O)C(=O)c1ccc([N+](=O)[O-])cc1` (configuration not stated): the growth in test [1] was 99.2%; in test [2], 95.2%; in [3] it was 91.1%; in test [4], 87.3%; in [5], 105%; in [6] it was 104%. Besides, the growth in test [7] was 94.5%; in test [8] it was 99.6%; in test [9] it was 101%; in [10], 85.1%; in test [11], 95.8%; in [12], 106%. The growth in test [13] is 100%; in test [14] it was 110%; in [15], 88.6%; in test [16] it was 108%; in [17], 106%; in [18], 93.4%.
